Compounds without any hit were thinned out: in the full panel of roughly 79,000, 15% have a hit. No stated cut-off is given here; in the data, active means growth inhibition above about 70%; inactive means the rest.
Legend:
[1] = NCI Yeast Anticancer Drug Screen. Data for the rad50 strain (AID 155);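 further: 0% = growth of vehicle-only cultures of the same strain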; conditions: S. cerevisiae rad50 strain growth inhibition; at 50.0 µM; stronger effect = higher value
Summary of the method: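 Genetically altered yeast (DNA repair pathway); compound treatment; growth inhibition vs vehicle ctrl.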

[2] = NCI Yeast Anticancer Drug Screen. Data for the mec2-1 strain (AID 157); conditions: S. cerevisiae mec2-1 strain, at 50.0 µM, stronger effect = higher value
Summary of the method: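 Strain: mec2-1 (DNA repair/cell cycle alteration). Compound exposure, then growth measured; inhibition expressed relative to vehicle.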

[3] = NCI Yeast Anticancer Drug Screen. Data for the sgs1 mgt1 strain (AID 161);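 further: 0% = growth of cultures given vehicle only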; conditions: S. cerevisiae sgs1 mgt1 strain, at 50.0 µM, stronger effect = higher value
Summary of the method: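 Inhibition of yeast growth, normalised to vehicle-treated controls, is reported for a strain bearing genetic alterations in DNA damage repair.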

[4] = NCI Yeast Anticancer Drug Screen. Data for the cln2 rad14 strain (AID 165);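 further: 0% = growth equal to vehicle treated cultures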; conditions: S. cerevisiae cln2 rad14 strain, at 50.0 µM, stronger effect = higher value
Summary of the method: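 Compounds are applied to the cln2 rad14 yeast strain, and growth is then compared with that of vehicle-treated cultures to give inhibition.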

[5] = NCI Yeast Anticancer Drug Screen. Data for the bub3 strain (AID 167); conditions: S. cerevisiae bub3 mutant strain, at 50.0 µM, stronger effect = higher value
Summary of the method: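 Yeast carrying a defined mutation is treated with each compound, and growth is compared with that of vehicle-exposed cells to give inhibition.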

[6] = NCI Yeast Anticancer Drug Screen. Data for the mlh1 rad18 strain (AID 175); conditions: S. cerevisiae mlh1 rad18 strain growth inhibition; at 50.0 µM; stronger effect = higher value
Summary of the method: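 Read-out is yeast growth inhibition, calculated against vehicle-only controls. The compound was applied to a strain engineered with DNA damage repair alterations.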

Measured: growth inhibition

COC(=O)C1Cc2cc3c(cc2C1=O)CCC3 (stereo unspecified)
inactive: [1] -19.2% | [2] -12.8% | [3] -2.8% | [4] 6.75% | [5] 20.4% | [6] -5.45%

NNC(=O)CC(N)C(=O)O (stereo unspecified)
inactive: [1] 9% | [2] 4.4% | [3] -4.2% | [4] -20.7% | [5] 1.15% | [6] 2%

NC(Cc1ccc(OC(c2ccccc2)(c2ccccc2)c2ccccc2)cc1)C(=O)O (stereo unspecified)
inactive: [1] -23.6% | [2] -9.5% | [3] 0.75% | [4] -18.4% | [5] -6.1% | [6] -12.2%

C=CCNC(=S)NC=C(C(N)=O)C(N)=O
inactive: [1] -25.9% | [2] -33% | [3] -22.5% | [4] -19.5% | [5] -4.9% | [6] -19.9%

NC(=S)N/N=C/c1ccc(OC(F)(F)F)cn1
inactive: [1] 27.1% | [2] 28.1% | [3] 46.5% | [4] 10.3% | [5] 59.5% | [6] 40.6%

ClCC1CCC(CCl)CC1 (stereo unspecified)
inactive: [1] -31.6% | [2] -18.4% | [3] -15.2% | [4] -5.95% | [5] -21.7% | [6] -16.1%

CN(C)C1CS(=O)(=O)OC2=C1COCC2 (stereo unspecified)
inactive: [1] -16.4% | [2] 9.8% | [3] -0.7% | [4] -3.8% | [5] 15.8% | [6] 2.55%

O=C1/C(=C/c2ccco2)N=C2Sc3c(nc[nH]c3=O)N12
inactive: [1] 2.4% | [2] -19.2% | [3] 6.55% | [4] -3.65% | [5] 9.5% | [6] 16.6%

O=C1CCC(N2C(=O)C3C4CCC(CC4)C3C2=O)C(=O)N1 (stereo unspecified)
inactive: [1] 2.75% | [2] -12.9% | [3] -14.9% | [4] -1.65% | [5] -2.65% | [6] -16.2%

Cc1cc(S(N)(=O)=O)c(SCc2nc(N)nc(N(C)C)n2)cc1Cl
inactive: [1] -30.8% | [2] -22.3% | [3] -20.3% | [4] 9.05% | [5] -37.4% | [6] 7.8%

O=CN/C=C\c1cc(O)ccc1O
inactive: [1] 3.1% | [2] 4.45% | [3] -2.6% | [4] 21.4% | [5] 16.9% | [6] 13.1%

O=C(c1ccccc1)C12CCC3CC(CC(C3)C1)C2
inactive: [1] -18.1% | [2] 8.25% | [3] 11.5% | [4] 6.05% | [5] 16.4% | [6] 9.65%

O=C(CN1CCCCC1)NC(=O)c1ccccc1
inactive: [1] -8.8% | [2] -11.6% | [3] -7.8% | [4] -9.15% | [5] 0.65% | [6] -7.5%

COc1ccc(CCCCl)c(C2=NCCc3ccccc32)c1
inactive: [1] 25.2% | [2] 12.7% | [3] -17.3% | [4] 12.2% | [5] -0.55% | [6] 1.95%

N#CCCc1ccc[nH]1
inactive: [1] -15.8% | [2] -8.45% | [3] -7.95% | [4] 10.6% | [5] 5.6% | [6] -5.85%

Cc1cc(C)[n+](C)c(/C=C\c2ccccc2Cl)n1
inactive: [1] 5.2% | [2] -1.7% | [3] 10.6% | [4] 15.2% | [5] -2.5% | [6] 22.1%

Nc1nc(/C=C(/O)c2ccccc2)c2ncn(C3OC(CO)C(O)C3O)c2n1 (stereo unspecified)
inactive: [1] 25.3% | [2] -6.25% | [3] 13.4% | [4] -4.7% | [5] 11.2% | [6] -17.8%

CN(C(=O)C12C3C4C1C1C2C3C41C(=O)N(C)C(C)(C)C)C(C)(C)C (stereo unspecified)
inactive: [1] 13.9% | [2] 11.5% | [3] -7.4% | [4] 9.45% | [5] 23.4% | [6] -2.4%

O=C(Nc1cccc(Cl)c1)OCC#CCOC(=O)Nc1cccc(Cl)c1
inactive: [1] -4% | [2] 11.6% | [3] 1.95% | [4] -10.8% | [5] 0.85% | [6] 11.2%

C=CCCCCCCCCCCCCCCCCC
inactive: [1] -25.9% | [2] -24.1% | [3] -13.3% | [4] 10.4% | [5] -16.1% | [6] -28%

Cc1ccc(S(=O)(=O)OCC2COC(C(C)C)OC2)cc1 (stereo unspecified)
inactive: [1] 5.45% | [2] -2.95% | [3] 9.3% | [4] 2.15% | [5] 48% | [6] -1.25%

From PubChem BioAssay (NCI)
